Where a chain is given by its changes, count along the chain named.
How the values were obtained:
Experiment in all cases: yeast three-hybrid, YBZ-1, SC-Leu-His + 0.5 mM 3-AT, 4 days
Settings in all cases: tags: N-Gal4 AD-HA kept; label: inside an RPR1-promoter hybrid RNA with tandem MS2 sites; ssRNA
[1] = molecular target: PUM1 PUF domain R8-RYS (Homo sapiens, UniProt Q14671 828-1176, N1122R;Q1126S)
How it was run: (§1)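 Pumilio-1 PUF domain libraries, randomized at the three base-contacting residues of each repeat, were co-expressed with matching RNA elements from a centromeric plasmid in strain YBZ-1, which carries a LexA–MS2 coat fusion and a HIS3 reporter. Transformants grew for four days on SC-Leu (input) or on SC-Leu-His + 0.5 mM 3-AT (selection), and the repeat regions were PCR-amplified and Illumina-sequenced. The interaction score is the log change in variant frequency from input to selection. That logarithm is base 2, with a pseudocount of 1 where a variant was absent.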

[2] = molecular target: PUM1 PUF domain R7-KSS (Homo sapiens, UniProt Q14671 828-1176, S1079K;N1080S;E1083S)
How it was run: as §1

[3] = molecular target: PUM1 PUF domain R7-KRA (Homo sapiens, UniProt Q14671 828-1176, S1079K;N1080R;E1083A)
How it was run: as §1

[4] = molecular target: PUM1 PUF domain R4-GWP (Homo sapiens, UniProt Q14671 828-1176, N971G;H972W;Q975P)
How it was run: as §1

[5] = molecular target: PUM1 PUF domain R2-LWD (Homo sapiens, UniProt Q14671 828-1176, N899L;Y900W;Q903D)
How it was run: as §1

[6] = molecular target: T1, PUM1 PUF domain R6-QRR (Homo sapiens, UniProt Q14671 828-1176, N1043Q;Y1044R;Q1047R)
T1 sequence: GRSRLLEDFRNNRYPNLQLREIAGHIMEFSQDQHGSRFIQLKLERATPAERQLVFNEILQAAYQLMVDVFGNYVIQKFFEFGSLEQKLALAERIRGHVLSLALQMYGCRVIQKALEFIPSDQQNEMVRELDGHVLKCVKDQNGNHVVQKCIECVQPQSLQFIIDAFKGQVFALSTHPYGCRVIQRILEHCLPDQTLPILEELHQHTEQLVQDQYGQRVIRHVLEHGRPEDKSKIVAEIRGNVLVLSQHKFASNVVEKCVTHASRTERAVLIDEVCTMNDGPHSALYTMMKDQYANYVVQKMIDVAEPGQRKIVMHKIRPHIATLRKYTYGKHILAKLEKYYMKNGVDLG
How it was run: as §1

[7] = molecular target: PUM1 PUF domain R1-TGE (Homo sapiens, UniProt Q14671 828-1176, S863T;R864G;Q867E)
How it was run: as §1

[8] = molecular target: PUM1 PUF domain R1-YTR (Homo sapiens, UniProt Q14671 828-1176, S863Y;R864T;Q867R)
How it was run: as §1

[9] = molecular target: PUM1 PUF domain R1-HKR (Homo sapiens, UniProt Q14671 828-1176, S863H;R864K;Q867R)
How it was run: as §1

[10] = molecular target: PUM1 PUF domain R1-TLE (Homo sapiens, UniProt Q14671 828-1176, S863T;R864L;Q867E)
How it was run: as §1

[11] = molecular target: PUM1 PUF domain R4-RWP (Homo sapiens, UniProt Q14671 828-1176, N971R;H972W;Q975P)
How it was run: as §1

[12] = molecular target: T2, PUM1 PUF domain R6-MWS (Homo sapiens, UniProt Q14671 828-1176, N1043M;Y1044W;Q1047S)
T2 sequence: T1 sequence with Q216M, R217W, R220S
How it was run: as §1

[13] = molecular target: PUM1 PUF domain R4-SRI (Homo sapiens, UniProt Q14671 828-1176, N971S;H972R;Q975I)
How it was run: as §1

[14] = molecular target: T3, PUM1 PUF domain R6-CFI (Homo sapiens, UniProt Q14671 828-1176, N1043C;Y1044F;Q1047I)
T3 sequence: T1 sequence with Q216C, R217F, R220I
How it was run: as §1

**Q.** With “GGCUAGAACUAGUGGAUCCCCCGGCGCCCGGCGGCUCGAGCCCGGGUAAGCGUAAAUAGUCUGCAUGCCGCCGGGCGCCAUGCCUGCAGGUCGACUCUAGAAAACAUG” as the sequence, how does the binding signal [1] read?
**A.** 6.43 log2 enrichment (interaction score)

**Q.** For “GGCUAGAACUAGUGGAUCCCCCGGCGCCCGGCGGCUCGAGCCCGGGUAAGUCUAAAUAGUCUGCAUGCCGCCGGGCGCCAUGCCUGCAGGUCGACUCUAGAAAACAUG”, which binding signal [2] is on record?
**A.** 2.54 log2 enrichment (interaction score)

**Q.** What about the binding signal [3] of the same sequence?
**A.** 5.25 log2 enrichment (interaction score)

**Q.** “GGCUAGAACUAGUGGAUCCCCCGGCGCCCGGCGGCUCGAGCCCGGGUAAGUGUACAUAGUCUGCAUGCCGCCGGGCGCCAUGCCUGCAGGUCGACUCUAGAAAACAUG” was tested. Which binding signal [4] did it give?
**A.** 7 log2 enrichment (interaction score)

**Q.** Which binding signal [5] does the source give for “GGCUAGAACUAGUGGAUCCCCCGGCGCCCGGCGGCUCGAGCCCGGGUAAGUGUAAAAAGUCUGCAUGCCGCCGGGCGCCAUGCCUGCAGGUCGACUCUAGAAAACAUG” here?
**A.** 5.97 log2 enrichment (interaction score)

**Q.** With “GGCUAGAACUAGUGGAUCCCCCGGCGCCCGGCGGCUCGAGCCCGGGUAAGUGCAAAUAGUCUGCAUGCCGCCGGGCGCCAUGCCUGCAGGUCGACUCUAGAAAACAUG” as the sequence, how does the binding signal [6] read?
**A.** 5.8 log2 enrichment (interaction score)

**Q.** What does the source list for “GGCUAGAACUAGUGGAUCCCCCGGCGCCCGGCGGCUCGAGCCCGGGUAAGUGUAAAUUGUCUGCAUGCCGCCGGGCGCCAUGCCUGCAGGUCGACUCUAGAAAACAUG”?
**A.** binding signal [7]: 3.46 log2 enrichment (interaction score); binding signal [8]: 6.22 log2 enrichment (interaction score); binding signal [9]: 3.25 log2 enrichment (interaction score); binding signal [10]: 4.15 log2 enrichment (interaction score)

**Q.** How did the binding signal [11] turn out when “GGCUAGAACUAGUGGAUCCCCCGGCGCCCGGCGGCUCGAGCCCGGGUAAGUGUAAAUAGUCUGCAUGCCGCCGGGCGCCAUGCCUGCAGGUCGACUCUAGAAAACAUG” was run?
**A.** 5.93 log2 enrichment (interaction score)

**Q.** And the binding signal [12]?
**A.** 5.31 log2 enrichment (interaction score)

**Q.** And the binding signal [6]?
**A.** 6.35 log2 enrichment (interaction score)

**Q.** And the binding signal [1]?
**A.** 4.4 log2 enrichment (interaction score)

**Q.** And the binding signal [13]?
**A.** 3.08 log2 enrichment (interaction score)

**Q.** And the binding signal [4]?
**A.** 6.31 log2 enrichment (interaction score)

**Q.** How did the binding signal [12] turn out when “GGCUAGAACUAGUGGAUCCCCCGGCGCCCGGCGGCUCGAGCCCGGGUAAGUGAAAAUAGUCUGCAUGCCGCCGGGCGCCAUGCCUGCAGGUCGACUCUAGAAAACAUG” was run?
**A.** 2.78 log2 enrichment (interaction score)

**Q.** And the binding signal [14]?
**A.** 5.68 log2 enrichment (interaction score)
